Where a name gives a salt, the structure may show the parent alone. ± gives the standard deviation of the averaged measurements.
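Note: viability read as CCK-8 absorbance at 450 nm in cells co-exposed to the GPX4 inhibitor RSL3, relative to a 0.01% DMSO vehicle control.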

The test system of the test is HT-1080. Kind of test: relative cell viability with RSL3 co-treatment (fraction of control); higher = stronger protection from RSL3-induced ferroptosis (higher viability). The note with it: 10 µM.
As to `O=C(Nc1nc2cccc(-c3ccc(CN4CCS(=O)(=O)CC4)cc3)n2n1)C1CC1` [Filgotinib (GLPG0634)], the relative cell viability was 0.687 ± 0.035.
Regarding `Cc1ccc(NC(=O)c2ccc(CN3CCN(C)CC3)cc2)cc1Nc1nccc(-c2cccnc2)n1` [Imatinib Mesylate (STI571)], the relative cell viability was determined as 0.733 ± 0.17.
For `CN(c1ccccc1CNc1nc(Nc2ccc3c(c2)CC(=O)N3)ncc1C(F)(F)F)S(C)(=O)=O`, the relative cell viability turned out to be 0.723 ± 0.045.
With `O=C(NOCC1CC1)c1ccc(F)c(F)c1Nc1ccc(I)cc1Cl` the figure was 0.693 ± 0.2; with `OC(c1cc(-c2ccc(Cl)cc2)nc2ccccc12)C1CCCCN1` (stereo not drawn) [Vacquinol-1], 0.0533 ± 0.035; with `COc1c(C)c(C(=O)c2ccc(N)c(C(=O)O)c2)n2ccccc12`, 0.653 ± 0.14.
Turning to `CCN(CC)CCCC(C)Nc1ccnc2cc(Cl)ccc12` (stereo not drawn) [Chloroquine Phosphate], the relative cell viability turned out to be 0.817 ± 0.12.
As to `Cc1nc(NC(=O)N2CCC[C@H]2C(N)=O)sc1-c1ccnc(C(C)(C)C(F)(F)F)c1` [Alpelisib (BYL719)], the relative cell viability is 0.827 ± 0.015.
As for `Cc1nc(Nc2ncc(C(=O)Nc3c(C)cccc3Cl)s2)cc(N2CCN(CCO)CC2)n1` [Dasatinib], the relative cell viability was found to be 0.553 ± 0.091.
For the compound `Cc1c(CN2CCN(C(=O)[C@H](C)O)CC2)sc2c(N3CCOCC3)nc(-c3cnc(N)nc3)nc12` [Apitolisib (GDC-0980, RG7422)], the relative cell viability came out at 0.47 ± 0.09.
For `N#CC(=C(/N)Sc1ccccc1N)/C(C#N)=C(\N)Sc1ccccc1N` the value was 0.84 ± 0.017.
As to `Cc1cc(C(C)Nc2ccccc2)c2nc(N3CCOCC3)cc(=O)n2c1` (stereo not drawn), the relative cell viability came to 0.627 ± 0.059.
For the compound `Cc1ccc(C(=O)Nc2ccc(CN3CCN(C)CC3)c(C(F)(F)F)c2)cc1C#Cc1cnc2[nH]ncc2c1` [GZD824 Dimesylate], the relative cell viability came out at 0.553 ± 0.031.
In the case of `Cn1cc(C2=C(c3ccc(Cl)cc3Cl)C(=O)NC2=O)c2ccccc21`, the relative cell viability worked out at 0.8333 ± 0.0058.
For the compound `Cc1cc(N2CCOCC2)cc2[nH]c(-c3c(NC[C@@H](O)c4cccc(Cl)c4)cc[nH]c3=O)nc12`, the relative cell viability is 0.987 ± 0.15.
In the case of `COc1ccc(S(=O)(=O)N(C(C)=O)c2ccccc2/C=C/c2cc[n+]([O-])cc2)cc1`, the relative cell viability turned out to be 0.633 ± 0.015.
As to `COc1ncc(-c2cc(-c3ncc(CN4C[C@@H](C)O[C@@H](C)C4)o3)c3cn[nH]c3c2)cc1NS(C)(=O)=O`, the relative cell viability worked out at 0.563 ± 0.051.
`O=C(O)c1ccc(N2C(=O)/C(=C\c3ccc(-c4ccc([N+](=O)[O-])cc4)o3)C=C2c2ccccc2)cc1`: the relative cell viability worked out at 1.24 ± 0.092.
Take `O=c1cc(-c2ccccc2)oc2c(O)c(O)ccc12` [7,8-Dihydroxyflavone]: the relative cell viability stood at 0.713 ± 0.011.
`O=C1NC(=O)C(c2cnc3ccccn23)=C1c1cn2c3c(cc(F)cc13)CN(C(=O)N1CCCCC1)CC2`: the relative cell viability came to 0.577 ± 0.015.
For `CC(=O)Nc1nc(C)c(-c2ccc(Cl)c(S(=O)(=O)NCCO)c2)s1`, the relative cell viability is 0.603 ± 0.057.
With `CNC(=O)c1ccccc1Sc1ccc2c(/C=C/c3ccccn3)n[nH]c2c1` [Axitinib] the figure was 0.63 ± 0.22; with `CC1(COc2ccc3c(c2)ncn3-c2ccc3cccc(N4CCC(N)CC4)c3n2)COC1`, 0.683 ± 0.27; with `NC[C@@](O)(c1ccc(Cl)cc1)c1ccc(-c2cn[nH]c2)cc1`, 0.687 ± 0.22.
Take `COc1cc(-c2cc(-c3ccc(N4CCNCC4)cc3)cnc2C)cc(OC)c1OC`: the relative cell viability amounted to 0.74 ± 0.075.
With `CCCCCCCCCCCCc1ccc(S(=O)(=O)Nc2nncs2)cc1` the figure was 0.877 ± 0.09; with `Cc1ccc(Nc2nccc(N(C)c3ccc4c(C)n(C)nc4c3)n2)cc1S(N)(=O)=O`, 0.597 ± 0.15.
Take `O=C(Nc1cccc(Cl)c1)Nc1ncc(CCNc2ncnc3ccsc23)s1` [SNS-314 Mesylate]: the relative cell viability stood at 0.217 ± 0.015.
With `COc1cc(N2CCC(N)CC2)ccc1Nc1ncc(Cl)c(-c2c[nH]c3ccccc23)n1` the figure was 0.24 ± 0.062; with `Cc1nc(Nc2n[nH]c3c2CN(C(=O)N[C@H](CN(C)C)c2ccccc2)C3(C)C)c2sccc2n1`, 0.557 ± 0.032; with `CCS(=O)(=O)Nc1ccc2c(c1)/C(=C(/Nc1ccc(CN3CCCCC3)cc1)c1ccccc1)C(=O)N2` [Hesperadin], 0.293 ± 0.12.
With `O=C(c1ccc(/C=C/c2n[nH]c3ccccc23)cc1)N1CCNCC1` the figure was 0.773 ± 0.076; with `COc1cc2ncnc(Nc3ccc(F)c(Cl)c3)c2cc1NC(=O)/C=C/CN1CCCCC1`, 0.61 ± 0.046.
For `CCOc1cc2ncc(C#N)c(Nc3ccc(F)c(Cl)c3)c2cc1NC(=O)/C=C/CN(C)C` [Pelitinib (EKB-569)] the value was 0.247 ± 0.081; for `COc1cc(OC)c(/C=C/S(=O)(=O)Cc2ccc(OC)c(NCC(=O)O)c2)c(OC)c1`, 0.7 ± 0.026; for `Cc1ccc(F)c(NC(=O)Nc2ccc(-c3cccc4[nH]nc(N)c34)cc2)c1` [Linifanib (ABT-869)], 0.36 ± 0.046.
Take `NCC(=O)Nc1ccc(-n2nc(C(F)(F)F)cc2-c2ccc3c(ccc4ccccc43)c2)cc1`: the relative cell viability amounted to 0.06 ± 0.056.
With `CSc1cccc(Nc2ncc3cc(-c4c(Cl)cccc4Cl)c(=O)n(C)c3n2)c1`, the relative cell viability turned out to be 0.683 ± 0.1.
